# In the supplement of paper PMC4466140:
# Tests used:
# Assay in all cases: SPOT peptide array binding signal intensity (averaged, normalized) (arbitrary units (background-subtracted, floor 0; scale differs between SH3 domains)); higher = stronger binding of the SH3 domain to the peptide
# AgAbp1 = molecular target: AgAbp1
# Procedure, shortened: (§1)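 The binding signal is the normalized, background-subtracted spot intensity averaged over replicates; its arbitrary units differ between domains. It was obtained by incubating 10 μg/ml GST-fused SH3 domains from four yeast species overnight at 4°C in TBS-based blocking buffer on cellulose membranes with synthetic 15-mer peptides, cysteines replaced by serines, then detecting with anti-GST antibody, HRP anti-mouse secondary and luminol.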
# AgBbc1 = molecular target: AgBbc1
# Procedure, shortened: as §1
# AgBem1-D1 = molecular target: AgBem1-D1
# Procedure, shortened: as §1
# AgBzz1-D1 = molecular target: AgBzz1-D1
# Procedure, shortened: as §1
# AgBzz1-D2 = molecular target: AgBzz1-D2
# Procedure, shortened: as §1
# AgCyk3 = molecular target: AgCyk3
# Procedure, shortened: as §1
# AgFus1 = molecular target: AgFus1
# Procedure, shortened: as §1
# AgHof1 = molecular target: AgHof1
# Procedure, shortened: as §1
# AgHse1 = molecular target: AgHse1
# Procedure, shortened: as §1
# AgLsb1 = molecular target: AgLsb1
# Procedure, shortened: as §1
# AgLsb4 = molecular target: AgLsb4
# Procedure, shortened: as §1
# AgMyo5 = molecular target: AgMyo5
# Procedure, shortened: as §1
# AgNbp2 = molecular target: AgNbp2
# Procedure, shortened: as §1
# AgRvs167 = molecular target: AgRvs167
# Procedure, shortened: as §1
# AgSho1 = molecular target: AgSho1
# Procedure, shortened: as §1
# AgSla1-D1-D2 = molecular target: AgSla1-D1-D2
# Procedure, shortened: as §1
# AgSla1-D3 = molecular target: AgSla1-D3
# Procedure, shortened: as §1
# CaAbp1-D1 = molecular target: CaAbp1-D1
# Procedure, shortened: as §1
# CaAbp1-D2 = molecular target: CaAbp1-D2
# Procedure, shortened: as §1
# CaBbc1 = molecular target: CaBbc1
# Procedure, shortened: as §1
# CaBem1-D1 = molecular target: CaBem1-D1
# Procedure, shortened: as §1
# CaBzz1-D1 = molecular target: CaBzz1-D1
# Procedure, shortened: as §1
# CaBzz1-D2 = molecular target: CaBzz1-D2
# Procedure, shortened: as §1
# CaCyk3 = molecular target: CaCyk3
# Procedure, shortened: as §1
# CaFus1 = molecular target: CaFus1
# Procedure, shortened: as §1
# CaHof1 = molecular target: CaHof1
# Procedure, shortened: as §1
# CaHse1 = molecular target: CaHse1
# Procedure, shortened: as §1
# CaLsb1 = molecular target: CaLsb1
# Procedure, shortened: as §1
# CaLsb4 = molecular target: CaLsb4
# Procedure, shortened: as §1
# CaMyo5 = molecular target: CaMyo5
# Procedure, shortened: as §1
# CaNbp2 = molecular target: CaNbp2
# Procedure, shortened: as §1
# CaRvs167 = molecular target: CaRvs167
# Procedure, shortened: as §1
# CaRvs167-3 = molecular target: CaRvs167-3
# Procedure, shortened: as §1
# CaSho1 = molecular target: CaSho1
# Procedure, shortened: as §1
# CaSla1-D1-D2 = molecular target: CaSla1-D1-D2
# Procedure, shortened: as §1
# CaSla1-D3 = molecular target: CaSla1-D3
# Procedure, shortened: as §1
# ScAbp1 = molecular target: ScAbp1
# Procedure, shortened: as §1
# ScBbc1 = molecular target: ScBbc1
# Procedure, shortened: as §1
# ScBem1-D1 = molecular target: ScBem1-D1
# Procedure, shortened: as §1
# ScBzz1-D1 = molecular target: ScBzz1-D1
# Procedure, shortened: as §1
# ScBzz1-D2 = molecular target: ScBzz1-D2
# Procedure, shortened: as §1
# ScCyk3 = molecular target: ScCyk3
# Procedure, shortened: as §1
# ScFus1 = molecular target: ScFus1
# Procedure, shortened: as §1
# ScHof1 = molecular target: ScHof1
# Procedure, shortened: as §1
# ScHse1 = molecular target: ScHse1
# Procedure, shortened: as §1
# ScLsb1 = molecular target: ScLsb1
# Procedure, shortened: as §1
# ScLsb2 = molecular target: ScLsb2
# Procedure, shortened: as §1
# ScLsb3 = molecular target: ScLsb3
# Procedure, shortened: as §1
# ScLsb4 = molecular target: ScLsb4
# Procedure, shortened: as §1
# ScMyo3 = molecular target: ScMyo3
# Procedure, shortened: as §1
# ScMyo5 = molecular target: ScMyo5
# Procedure, shortened: as §1
# ScNbp2 = molecular target: ScNbp2
# Procedure, shortened: as §1
# ScPex13 = molecular target: ScPex13
# Procedure, shortened: as §1
# ScRvs167 = molecular target: ScRvs167
# Procedure, shortened: as §1
# ScSho1 = molecular target: ScSho1
# Procedure, shortened: as §1
# ScSla1-D1-D2 = molecular target: ScSla1-D1-D2
# Procedure, shortened: as §1
# ScSla1-D3 = molecular target: ScSla1-D3
# Procedure, shortened: as §1
# SpAbp1-D1 = molecular target: SpAbp1-D1
# Procedure, shortened: as §1
# SpBbc1 = molecular target: SpBbc1
# Procedure, shortened: as §1
# SpBzz1-D1 = molecular target: SpBzz1-D1
# Procedure, shortened: as §1
# SpBzz1-D2 = molecular target: SpBzz1-D2
# Procedure, shortened: as §1
# SpCyk3 = molecular target: SpCyk3
# Procedure, shortened: as §1
# SpHof1 = molecular target: SpHof1
# Procedure, shortened: as §1
# SpHof1-2 = molecular target: SpHof1-2
# Procedure, shortened: as §1
# SpHof1-3 = molecular target: SpHof1-3
# Procedure, shortened: as §1
# SpHse1 = molecular target: SpHse1
# Procedure, shortened: as §1
# SpLsb1 = molecular target: SpLsb1
# Procedure, shortened: as §1
# SpLsb4 = molecular target: SpLsb4
# Procedure, shortened: as §1
# SpMyo1 = molecular target: SpMyo1
# Procedure, shortened: as §1
# SpNbp2 = molecular target: SpNbp2
# Procedure, shortened: as §1
# SpPex13 = molecular target: SpPex13
# Procedure, shortened: as §1
# SpRvs167 = molecular target: SpRvs167
# Procedure, shortened: as §1
# SpSla1-D1-D2 = molecular target: SpSla1-D1-D2
# Procedure, shortened: as §1
# SpSla1-D3 = molecular target: SpSla1-D3
# Procedure, shortened: as §1
binder,measurement,setting,value
RPVPRRPSQPLNTLS,SPOT peptide array binding signal intensity,AgAbp1,306
same,SPOT peptide array binding signal intensity,AgBbc1,801
same,SPOT peptide array binding signal intensity,AgBem1-D1,68.5
same,SPOT peptide array binding signal intensity,AgBzz1-D1,100
same,SPOT peptide array binding signal intensity,AgBzz1-D2,89
same,SPOT peptide array binding signal intensity,AgCyk3,1.25
same,SPOT peptide array binding signal intensity,AgFus1,24
same,SPOT peptide array binding signal intensity,AgHof1,32.8
same,SPOT peptide array binding signal intensity,AgHse1,67.5
same,SPOT peptide array binding signal intensity,AgLsb1,94.8
same,SPOT peptide array binding signal intensity,AgLsb4,2090
same,SPOT peptide array binding signal intensity,AgMyo5,≤ 0
same,SPOT peptide array binding signal intensity,AgNbp2,2250
same,SPOT peptide array binding signal intensity,AgRvs167,182
same,SPOT peptide array binding signal intensity,AgSho1,12.8
same,SPOT peptide array binding signal intensity,AgSla1-D1-D2,17
same,SPOT peptide array binding signal intensity,AgSla1-D3,7.12
same,SPOT peptide array binding signal intensity,CaAbp1-D1,456
same,SPOT peptide array binding signal intensity,CaAbp1-D2,805
same,SPOT peptide array binding signal intensity,CaBbc1,1900
same,SPOT peptide array binding signal intensity,CaBem1-D1,34
same,SPOT peptide array binding signal intensity,CaBzz1-D1,388
same,SPOT peptide array binding signal intensity,CaBzz1-D2,189
same,SPOT peptide array binding signal intensity,CaCyk3,413
same,SPOT peptide array binding signal intensity,CaFus1,141
same,SPOT peptide array binding signal intensity,CaHof1,0.25
same,SPOT peptide array binding signal intensity,CaHse1,56.1
same,SPOT peptide array binding signal intensity,CaLsb1,1.25
same,SPOT peptide array binding signal intensity,CaLsb4,2000
same,SPOT peptide array binding signal intensity,CaMyo5,8
same,SPOT peptide array binding signal intensity,CaNbp2,1770
same,SPOT peptide array binding signal intensity,CaRvs167,1240
same,SPOT peptide array binding signal intensity,CaRvs167-3,6
same,SPOT peptide array binding signal intensity,CaSho1,19.5
same,SPOT peptide array binding signal intensity,CaSla1-D1-D2,796
same,SPOT peptide array binding signal intensity,CaSla1-D3,5
same,SPOT peptide array binding signal intensity,ScAbp1,280
same,SPOT peptide array binding signal intensity,ScBbc1,514
same,SPOT peptide array binding signal intensity,ScBem1-D1,6.5
same,SPOT peptide array binding signal intensity,ScBzz1-D1,43.2
same,SPOT peptide array binding signal intensity,ScBzz1-D2,25.8
same,SPOT peptide array binding signal intensity,ScCyk3,22
same,SPOT peptide array binding signal intensity,ScFus1,≤ 0
same,SPOT peptide array binding signal intensity,ScHof1,0.5
same,SPOT peptide array binding signal intensity,ScHse1,389
same,SPOT peptide array binding signal intensity,ScLsb1,258
same,SPOT peptide array binding signal intensity,ScLsb2,56
same,SPOT peptide array binding signal intensity,ScLsb3,5960
same,SPOT peptide array binding signal intensity,ScLsb4,1750
same,SPOT peptide array binding signal intensity,ScMyo3,2
same,SPOT peptide array binding signal intensity,ScMyo5,1.25
same,SPOT peptide array binding signal intensity,ScNbp2,3100
same,SPOT peptide array binding signal intensity,ScPex13,1420
same,SPOT peptide array binding signal intensity,ScRvs167,2300
same,SPOT peptide array binding signal intensity,ScSho1,163
same,SPOT peptide array binding signal intensity,ScSla1-D1-D2,1000
same,SPOT peptide array binding signal intensity,ScSla1-D3,18
same,SPOT peptide array binding signal intensity,SpAbp1-D1,147
same,SPOT peptide array binding signal intensity,SpBbc1,380
same,SPOT peptide array binding signal intensity,SpBzz1-D1,466
same,SPOT peptide array binding signal intensity,SpBzz1-D2,1.5
same,SPOT peptide array binding signal intensity,SpCyk3,6.75
same,SPOT peptide array binding signal intensity,SpHof1,297
same,SPOT peptide array binding signal intensity,SpHof1-2,441
same,SPOT peptide array binding signal intensity,SpHof1-3,278
same,SPOT peptide array binding signal intensity,SpHse1,297
same,SPOT peptide array binding signal intensity,SpLsb1,350
same,SPOT peptide array binding signal intensity,SpLsb4,5510
same,SPOT peptide array binding signal intensity,SpMyo1,37.8
same,SPOT peptide array binding signal intensity,SpNbp2,81.5
same,SPOT peptide array binding signal intensity,SpPex13,4.25
same,SPOT peptide array binding signal intensity,SpRvs167,3150
same,SPOT peptide array binding signal intensity,SpSla1-D1-D2,13
same,SPOT peptide array binding signal intensity,SpSla1-D3,2
